Experimental data taken from the supplement of paper PMC6555819.

Legend:
Assay in all cases: PBM binding z-score (relative to random genomic background probes); higher = stronger binding; sequences stand for … in GC…GCGATTGACAGCGTAGAATGAAGG
[1] = tested on: RARb homodimer (NR concentration 270 nM)
Method in brief: (§1)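 Scanned fluorescence from custom Agilent 4×180K protein-binding microarrays was regression-normalized. Binding z-scores use random background probes as reference. Ligand-free nuclear receptor dimers were incubated on the arrays for 1 h and detected with antibodies against each partner (one per run).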

[2] = tested on: RARg:RXRa (NR concentration 270 nM, RXRa partner concentration 90 nM)
Method in brief: as §1

[3] = tested on: RARg homodimer (NR concentration 270 nM)
Method in brief: as §1

[4] = tested on: RXRa DBDmut IVT, anti-RXR (DBD mutation: RXRa K156A/R161A, NR concentration 90 nM)
Method in brief: as §1

[5] = tested on: RXRa homodimer (NR concentration 180 nM)
Method in brief: as §1

[6] = tested on: THRa:RXRa (NR concentration 90 nM, RXRa partner concentration 90 nM)
Method in brief: as §1

[7] = tested on: THRa homodimer (NR concentration 90 nM)
Method in brief: as §1

[8] = tested on: VDR homodimer (NR concentration 270 nM)
Method in brief: as §1

Sequence	PBM binding z-score [1]	PBM binding z-score [2]	PBM binding z-score [3]	PBM binding z-score [4]	PBM binding z-score [5]	PBM binding z-score [6]	PBM binding z-score [7]	PBM binding z-score [8]
TCTCGGAGGACACGAAAGGTCATAGCTCGACATC	4.89	5.58	5.34	1.71	5.3	4.24	2.12	2.67
CTACCAAGGTGAACAAGGTCGTTTATTACTATTC	2.34	1.72	1.55	2.29	1.77	3.26	2.33	3
CGAACTAGGTCATTGACAGAACAGTGAATAGTAA	2.34	3.64	4.15	2.74	2.46	2.47	0.922	1.15
ATCGAAAGGTCGATGGTGAGTATACCCACCCGAA	1.45	3.25	3.01	0.438	3.21	1.26	-0.577	0.213
GCCTACGGGTCAAAGGTTATAGCATGAATAGAAT	3.15	6.82	4.24	1.55	9.55	3.62	-0.143	1.08
ACTAATAGTTGACTTAGGGCAACCGATACGACGC	0.958	0.412	0.996	0.674	0.408	1.6	0.383	0.15
GCTAGTTGTTCAGTAAAAGGTCACACACCGGTCG	5.07	4.7	4.28	0.628	5.06	3.39	1.77	1.84
CCTATTAGTTGACCATAAGGGTAACCGAAGCTCG	1.5	1.01	0.877	0.493	0.639	1.3	1.19	1.2
CTACCAAGGTGAACAAGGTCGTTCATTACTATTC	2.93	2.18	1.75	2.32	2.27	3.56	2.2	3.38
ACAGACAGTTGATGAAGGTAACTCAGGCTATCAT	0.387	0.00583	0.279	0.223	0.183	0.764	0.154	0.0979
ACTATTAGTTGACTTAGGGCAACTGATACGACGC	0.726	0.872	1.07	0.417	0.497	1.31	0.235	0.0906
GGAACGAGGGCATTCGAGTTTATAGCATGGCGAT	0.829	1.22	1.53	3.83	0.915	3.48	-0.483	4.64
AGAATCAGGTTACCAAAGATCAGGGAAACGCTTG	0.374	0.744	0.974	0.0556	0.775	1.36	0.124	-0.469
TCAGACAGGTGAAGATAACTCAGGTACGCAGTCG	0.661	0.712	0.748	1.15	1.13	0.737	0.4	0.623
ATCTCTAGGTAAAAGTTCACTGAATCCCGAGGAT	3.15	3.04	2.99	0.997	3.02	2.01	0.473	2.79
TGAATGAGGTTATAAAATCAGGGAACGTTGCAAA	0.0245	1.01	0.843	0.43	1.44	1.56	-0.0954	0.227
ACTATTAGTTGAGGCGAGGGCAACCGATAGGTTG	1.3	0.575	0.748	0.263	0.386	2.43	0.721	0.813
TCTTGTAGATCAACAGGAGGTTAACAAAGATCGA	0.875	1.22	0.542	0.267	1.3	1.22	0.0101	-0.33
TATGCTAGGTCAACGATGGTCAGCTAATCTGCTA	3.36	4.02	4.8	0.79	2.62	3.24	0.639	-0.267

Sequence	PBM binding z-score [1]	PBM binding z-score [2]	PBM binding z-score [3]	PBM binding z-score [4]	PBM binding z-score [5]	PBM binding z-score [6]	PBM binding z-score [7]	PBM binding z-score [8]
GCAGACAGGTGAAACTCAGGTAACTCAGGGTGGC	0.42	1.03	0.566	-0.185	0.901	2.7	0.521	-0.73
TCTAGTTAGTCACGGAGGTCACACACGACGGGTA	3.95	3.7	3.44	1.24	4.28	3.56	2.59	1.97
TCATATAGGTAAAGGTGACAGTCGAACGATATGA	1.42	1.61	1.5	0.827	2.06	1.38	-0.0654	-0.0372
CATACAGTGTCAGCTAGGCCAGAGTAGGGACGGC	0.245	0.397	0.832	-0.017	0.0865	0.027	0.00703	-0.455
CATACAGGGTCAGCTAGGCCAGGGTAGGGACGGC	3.59	4.48	5.13	0.607	4.42	3.28	1.26	1.47
CGTCCAAGCTCATAGGAGGTCAGTGAAGACAGAT	2.8	1.69	2.04	0.593	1.22	2.38	0.642	0.938
CAAACTAGGTCAAGGTCAAAGTCGGTTTGTGCCA	5.13	6.18	6.97	3.21	6.34	4.35	3.74	4.46
CGTCCAAGGTCATAGGAGGACAGTGAAGACAGAT	4.12	5.65	6.13	3.71	5.55	4.99	2.83	3.3
GTACCAAGGTGAATAGGTCGTTGCTGAGTAGGCG	1.71	2.56	1.13	-0.0766	1.53	1.8	0.155	-0.166
GATACAGGGTCACGGCCAGAGTACGCGTATTGAT	3.98	6.54	6.18	2.92	7.78	4.17	2.03	3.26
TGTATGAGGTTATAAGATCAGGGAACGTTGCAAA	0.472	1.82	1.46	1.02	1.85	2.08	0.546	0.837
GCGAGTTGGTCAGTAAAAGGTCACACACCGGTCG	5.05	5.52	4.95	1.34	5.54	3.47	1.74	2.27
CAAACTAGGTCACACAGGTCAAAGTCCGTGCGTA	5.02	6.04	5.85	2.27	5.62	4.13	2.13	4.16
TCTTTTAGATCAATAGAGGTTAAGAAAGTGCGCT	1.25	1.22	1.09	0.967	1.58	2.4	-0.64	0.459
CCTATTAGGTGACCATAAGGGCAACCGAAGCTCG	2.13	2.09	1.22	-0.22	1.08	2.64	1.52	0.127
CGTCAAAGTTCAACTCAGGTAACGTAAAGCACGC	4.24	5.85	6.43	4.55	5.06	5.03	1.38	4.21
CAAACTAGGTCAAGAGGTCAAAATCCGCTTCCCG	5.66	7.74	7.02	2.42	7.25	4.55	2.33	3.18
AGAATGAGTTTATACGTAGATCAGGGAAGAAAGT	-0.157	0.14	0.357	3.89	-0.175	-0.0164	-0.368	3.35
CAAACTAGGTCAAGTTCAAAGTCGGTTTGTGCCA	4.52	5.17	5.92	3.84	4.23	3.52	2.16	6.29

Sequence	PBM binding z-score [1]	PBM binding z-score [2]	PBM binding z-score [3]	PBM binding z-score [4]	PBM binding z-score [5]	PBM binding z-score [6]	PBM binding z-score [7]	PBM binding z-score [8]
CCTACTGGGCTATTCAGAGGTCATTGATCATATG	3.63	3.55	2.52	1.07	3.56	3.16	1.28	3.02
CGAACTAGGTCAAGGACCGTGAATCTCCGCACGC	2.79	3.42	4.01	1.15	2.32	2.46	0.938	-0.163
ATATGTAGGTCACATCCGGGTCATTCAGGCTATG	4.84	6.67	5.7	2.15	5.28	4.65	2.94	3.78
CAAACTAGGTCACGAAAGGTCAAAGTCGAATGAC	5.65	7.91	8.57	2.39	7.98	5.23	2.6	3.77
TCTTGTAGACCAAAGGTTAAGAAAGCCGAAGCCT	1.34	1.88	0.82	0.533	2.54	1.3	-0.878	-0.489
TCTATTAGTGGAAGGGCAACCGACGAGTCCGTTT	1.21	0.443	0.673	1.28	0.619	0.13	0.0131	1.3
CCAACTGGGCCACGAAAGGTCATTGATTCAGTGA	4.65	4.7	4.65	0.781	5.13	3.69	0.917	2.32
GGAACGAGGGCATTCGATTTGATAGCATGGCGAT	0.884	1.28	1.49	3.11	1.01	1.09	-0.234	1.9
TTACCAAGGTGAAAGGGCGTTGATGCACGCCTTG	1.2	1.59	0.688	-0.264	2.14	1.99	0.369	0.227
CGTCCAAGGACAAAGGTCAGTGAAGAGATGACGG	4.61	5.3	4.95	1.31	4.03	4	1.15	0.88
CGAACTAGGTGAAGGACAGTGAATCTCCGCACGC	0.454	0.04	0.23	-0.281	0.265	0.232	-0.201	-0.373
ACAGACAGGTGAGTGAAGGTAACTCATCTGGACG	-0.00809	0.205	0.564	-0.622	0.146	1.57	-0.651	-0.803
CGTCCAAGGTCAGAGGTCAGTGAAGAGATGACGG	5.38	7.02	7.05	2.66	7.78	4.58	2.42	2.61
CCTGCCAGGTCATGGTCAGCTAATCTACAGTATG	3.28	4.12	4.46	1.81	3.17	3.64	2.48	0.972
TCTAGCAGGCCAGACGGTCACTCAAGAGGTACGG	1.12	0.224	0.8	-0.226	0.291	-0.447	-0.799	-1.01
ATCGAAAGGTAGACGAGGTGAGTATACACCGTTT	0.107	0.927	0.758	-0.531	0.582	2.01	0.239	-0.467
CAGTCTAGGTCAGGGCCAGTATAGGAGGAACGTT	2.84	3.02	3.96	0.701	1.55	2.42	1.52	0.322
CCTTACGGGTCACTCCAGGATATAGCATCGGAGT	2.33	4.02	3.98	1.43	4.06	4.39	0.217	1.23
